Shiga inhibitor – inhibitors of Shiga toxin in Vero cells | Vero cells, Shiga toxin protein synthesis inhibition reporter | inhibition, % at 38.7 µM | 290,000 tested, 9.2% active | AID 2315; in the data active = inhibition mostly above about 28%, no sharp cut-off; inactive = mostly below about 43%; note: 0% is about no effect
LmPK inh – LmPK (Leishmania mexicana) enzyme inhibition; Q27686; purified LmPK, Kinase-Glo ATP luminescence, 1 h; Potency, µM (doses to about 57.5 µM), for inactives: at the top dose activity change, negative = inhibition, actives largely listed as inhibitors; 290,000 tested, 0.37% active; note: potency is the fitted concentration of half-maximal effect; % is set by controls: 0 for no effect and ±100 for the full control effect
Target sequence (Q27686 whole entry, looked up): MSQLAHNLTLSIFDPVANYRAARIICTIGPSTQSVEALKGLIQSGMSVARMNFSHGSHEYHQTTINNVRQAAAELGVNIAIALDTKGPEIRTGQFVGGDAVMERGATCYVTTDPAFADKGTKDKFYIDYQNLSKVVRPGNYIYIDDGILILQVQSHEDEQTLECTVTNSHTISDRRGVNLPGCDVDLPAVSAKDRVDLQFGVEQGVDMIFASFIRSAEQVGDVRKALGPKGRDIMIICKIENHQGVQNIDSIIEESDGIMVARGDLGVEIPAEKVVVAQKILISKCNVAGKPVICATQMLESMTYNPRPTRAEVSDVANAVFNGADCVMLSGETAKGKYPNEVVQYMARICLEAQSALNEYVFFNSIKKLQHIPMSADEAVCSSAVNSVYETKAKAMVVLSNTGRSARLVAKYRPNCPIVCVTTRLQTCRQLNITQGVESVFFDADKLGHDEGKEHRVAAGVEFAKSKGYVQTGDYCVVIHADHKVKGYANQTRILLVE
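Screened at intermediate enzyme activity to detect both inhibitors and activators: LmPK at 0.1 nM, with a 0.5 nM enzyme column as activation reference. PEP 0.5 mM, ADP 0.1 mM; ATP detected by luminescence after 1 h.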
CHX counter – affects cycloheximide protein synthesis inhibition readout, counter-screen. 300,000 tested, 12% active. cell reporter, cycloheximide protein synthesis inhibition counterscreen. AID 2314. max response, %; in the data active = max response mostly above about 13%, no sharp cut-off; inactive = mostly below about 14%; note: read at 38.3 µM for the half of the compounds with a filed dose; 0% is about no effect
Giardia FBPA inh – inhibitors of Giardia lamblia fructose-1,6-bisphosphate aldolase. A8B2U2. purified Giardia FBPA. Potency, µM (titrated, usually from 59.6 µM), for the others: at the top dose activity, negative = inhibition, hits mostly inhibitors. 290,000 tested, 0.71% active; note: potency is the fitted concentration of half-maximal effect; % is set by controls: 0 for no effect and ±100 for the full control effect; nearly all actives have a fitted effect of over 55% in size
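40 nM FBPA preincubated 10 min at RT with compound (up to 57.5 uM final), then substrate plus GAPDH/TPI/NAD/arsenate coupling and diaphorase/resazurin added. Fluorescence read after 20 min at RT, 525/598 nm.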
RE007 growth inh – less growth of the S. pombe RE007 Vpr strain; S. pombe RE007 Vpr strain, BacTiter-Glo ATP luminescence, 24 h; AID 651644; 360,000 tested, 0.21% active; Potency, µM (doses to about 92.2 µM), without a hit: at the top dose activity change, negative = less growth, hits mostly inhibitors; active = well fitted falling curve with a large enough effect; inconclusive = small, poorly fitted or top-dose-only effect; inactive = no such curve, though single readings can be large or run the other way; note: potency is the fitted concentration of half-maximal effect; % is set by controls: 0 for no effect and ±100 for the full control effect; nearly all actives have a fitted effect of over 50% in size
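Fission yeast strain RE007, carrying one chromosomally integrated HIV-1 vpr copy, was seeded at OD 0.01 in PMG+AL medium with 23 nL pinned compound. After 24 h at 30 °C and 99% humidity, viability was read by BacTiter-Glo luminescence.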
Tb PYK inh – inhibitors of Trypanosoma brucei pyruvate kinase | Q57TT1 | TbPYK enzyme, Kinase-Glo Plus ATP luminescence, 45 min | AID 624173 | Potency, µM (doses to about 76.8 µM), for the others: at the top dose activity, negative = inhibition, usual class: inhibitors | 410,000 tested, 0.12% active; note: potency is the fitted concentration of half-maximal effect; % is set by controls: 0 for no effect and ±100 for the full control effect; nearly all actives have a fitted effect of over 50% in size
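Activity of T. brucei pyruvate kinase was followed by Kinase-Glo Plus luminescence after the enzyme reacted 45 min at room temperature with 130 uM ADP (final) and substrate. Test compounds were added before ADP at multiple concentrations.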
Starred values were filed as active, the others as inactive; u = inconclusive; x = no result given; ! = a repeat was not active; [ ] = another dose, or the depositor's remark. Only a selection was taken, and hits are over-represented in it overall. Unless noted, calls come from the whole dose curve; as a rule, active = well fitted curve in the direction sought with a large enough effect; inconclusive = small, poorly fitted or top-dose-only effect, or another doubt; inactive = no such curve, though single readings can be large; an effect the other way counts as inactive or inconclusive.

SMILES	Shiga inhibitor	LmPK inh	CHX counter	Giardia FBPA inh	RE007 growth inh	Tb PYK inh
O=C(Nc1ccccc1F)c1ccc(OCc2ccccc2)cc1	86.4*	-10.0%	48.7*	-3.9%	24.1%	0.1%
CCOCCCn1c(SCc2nc3ccccc3s2)nc2ccccc2c1=O	101.3*	-0.5%	87.3*	17.2%	x	-10.7%
O=C(NCC1COCCO1)c1cc(COc2c(F)cccc2F)on1 (centres undefined)	30.4	-2.2%	26.0*	x	3.9%	0.6%
O=C(Nc1ccccc1)Nc1ccc(C(=O)N2CCOCC2)cc1	62.2*	12.6µM*	46.2*	-0.2%	-25.1%	u
O=C(CSCC(=O)N1CCN(c2ccccc2)CC1)Nc1nc(-c2ccc(Cl)s2)cs1	8.6	5.2%	6.4	-10.4%	16.0%	-1.4%
C/C(=N\Nc1nc(N)cc(Cl)n1)c1ccc(F)cc1	70.0*	-3.1%	41.3*	-18.7%	12.8%	1.1%
C=CCNC(=O)c1ccc(-c2nc(-c3ccc(Cl)c(Cl)c3)cs2)cc1	-4.8	4.0%	-3.4	-3.6%	5.0%[3.69 µM]	x
CCOc1ccc(-c2cc(C)n3nc(C(=O)Nc4cc(Cl)ccc4O)cc3n2)cc1	x	x	x	x	x	-4.2%
Cc1oncc1C(=O)Nc1cccc2ccccc12	-7.2	4.7%	-2.9	4.4%	-2.0%	9.2%
CCOC(=O)c1sc(NC(=O)c2ccc(Br)o2)cc1C	124.5*	-13.5%	46.6*	-9.7%	-20.0%	2.3%
O=C(NCc1cccs1)c1nn2cccnc2c1Cl	56.1	4.0%	21.5*	0.5%	-2.3%	0.6%
O=C(CCSc1nc2ccccc2o1)Nc1ccccc1	4.1	3.3%	1.0	1.7%	-1.0%	0.3%
COC(=O)C1(C(=O)OC)C/C=C\C/C=C\c2ccccc2C1C[N+](=O)[O-] (centres undefined)	x	x	x	-0.1%	x	x
CCOC(=O)N1CCc2[nH]c3ccc(C)cc3c2C1	-4.4	2.6%	6.3	8.5%	-22.7%	-3.9%
O=C1CCC(=O)N1c1ccc(-c2nc3ccccc3s2)cc1	62.4*	u	34.6*	1.2%	9.4%	-23.1%
O=C(Oc1ccc(C(=S)N2CCOCC2)cc1)c1ccccc1	-2.3	-1.7%	15.1	-4.3%	11.7%	-1.7%
Clc1ccc(-c2cc(COc3ccccc3)on2)cc1	104.7*	10.6%	38.3*	2.6%	-0.8%	-2.6%
Cc1cc2ncc(-c3ccccc3)nc2cc1C	106.4*	-30.0%	38.9*	8.3%	-13.8%	-9.0%
CC(=O)NC(NC(=S)Nc1ccc(N=Nc2ccccc2)cc1)C(Cl)(Cl)Cl (centres undefined)	70.6*	3.2%	59.8*	-6.3%	-0.9%	-0.8%
COc1cc(SC)ccc1C(=O)Nc1ccccc1C#N	91.3*	-10.2%	37.0*	-0.1%	-5.6%	-0.9%
CC(=O)N1CCCC1c1nc2ccccc2n1Cc1cccc(Cl)c1 (centres undefined)	x	x	x	x	x	-7.1%
O=C(O)c1ccc(CSc2nc3ccccc3c(=O)n2-c2ccccc2)cc1	-10.8	5.2%	-3.3	u	-4.8%	10.4%
COc1ccc(C2/C=C\CN(S(=O)(=O)c3ccc(-c4ccccc4)cc3)CC(=O)N2Cc2ccc(F)cc2)cc1 (centres undefined)	68.1*!	0.3%	36.5	0.2%	1.0%	0.9%
CC(=O)N1CC(C)Sc2ccc(S(=O)(=O)NCCc3ccc(C)cc3)cc21 (centres undefined)	3.0	1.7%	9.5	x	1.4%	0.0%
O=C(CCC1CCCN(C(=O)c2ccc3c(c2)OCO3)C1)NCc1ccc(F)c(F)c1 (centres undefined)	41.4*	-5.7%	14.7*	3.7%	13.1%	6.4%
CC(C)c1cc(C(=O)Nc2cccc(C(F)(F)F)c2)no1	121.5*	-7.2%	49.7*	-8.5%	u	3.3%
COc1cc(O)oc1C=Nc1ccc(C(=O)O)cc1	3.2	25.1µM*	-3.2	-5.7%	u	u
CCN(CCNC(=O)C1CCN(Cc2nc(-c3ccc(Cl)cc3)oc2C)CC1)c1ccccc1	-4.9	2.7%	1.5	2.2%	19.1%	3.8%
O=C(O)c1cc(/C=N\O)ccc1OCc1ccccc1	22.5	2.2%	3.2	23.5%	13.6%	2.8%
Brc1ccc(-c2nc(-c3ccccc3)no2)o1	103.7*	u	59.0*	-1.6%	-28.1%	0.9%

High-throughput results: PubChem, National Center for Advancing Translational Sciences (NCATS)
